From PubChem BioAssay (EPA / NIEHS)
Results filed as inconclusive are left out. Activity calls are given as the source filed them. How the source made its calls: active means hit-call score of the fitted dose curve at least 0.9, where 1 is the maximum; inconclusive means response in the unintended direction; inactive means score below 0.9.

Test system: not listed separately
Assay: ATG_XTT_Cytotoxicity: Cytotoxicity Assessment in the Attagene TRANS-FACTORIAL HepG2 Assay (AID 2283584)
Procedure, shortened: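 XTT readout of cell number in transfected HepG2 cells, 24 h post-dosing; DMSO serves as negative control and baseline, with activity taken as loss of viability signal.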

Row | Structure (SMILES) | outcome
1 | C1CNCCN1 | inactive
2 | c1ccc2sc(SSN3CCOCC3)nc2c1 | inactive
3 | CC(C)CO | inactive
4 | O=C1c2ccccc2C(=O)c2cc(S(=O)(=O)O)ccc21 | inactive
5 | CCCCC(CC)COS(=O)(=O)O (configuration not stated) | inactive
6 | Nc1ccc(C(=O)O)cc1 | inactive
7 | O=C(Oc1ccccc1)c1ccccc1O | inactive
8 | COC(=O)c1ccc(C(=O)OC)c(C(=O)OC)c1 | inactive
9 | O=C1CCCCC1C1CCCCC1 (configuration not stated) | inactive
10 | CCCCCCCCCCCC(=O)N(C)CC(=O)O | inactive

Target: Cellular tumor antigen p53 (Homo sapiens) (UniProt P04637)
Assay: TOX21_p53_BLA_p2_ratio: Tox21 HCT-116 p53 Agonism Beta-lactamase Assay, Ratio, Phase 2 (AID 2283592)
Procedure, shortened: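 Readout: blue/green (460/530 nm) FRET emission ratio after 2 h CCF4-AM loading at room temperature, excitation 405 nm. HCT116 p53 bla cells, 16 h compound exposure at 37C, 5% CO2; agonist direction fitted against DMSO baseline.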

Sequence of Cellular tumor antigen p53 (Homo sapiens) (P04637 whole entry, looked up): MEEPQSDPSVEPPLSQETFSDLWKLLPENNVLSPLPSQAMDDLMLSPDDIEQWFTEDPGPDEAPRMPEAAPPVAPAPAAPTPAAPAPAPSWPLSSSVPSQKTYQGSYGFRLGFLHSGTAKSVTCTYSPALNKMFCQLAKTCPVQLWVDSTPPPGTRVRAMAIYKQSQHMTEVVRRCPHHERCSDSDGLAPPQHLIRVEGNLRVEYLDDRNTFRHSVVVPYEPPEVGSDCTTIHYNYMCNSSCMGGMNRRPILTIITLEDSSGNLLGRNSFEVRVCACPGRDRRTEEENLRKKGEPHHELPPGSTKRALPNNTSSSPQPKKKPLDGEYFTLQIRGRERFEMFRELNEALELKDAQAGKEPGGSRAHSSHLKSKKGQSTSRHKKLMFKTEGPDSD

Row | Structure (SMILES) | outcome
11 | Cc1ccc([N+](=O)[O-])cc1N | inactive
12 | C1CNCCN1 | inactive
13 | Nc1ccc(C(=O)O)cc1 | inactive

Target: Cellular tumor antigen p53 (Homo sapiens) (UniProt P04637)
Assay: TOX21_p53_BLA_p3_ratio: Tox21 HCT-116 p53 Agonism Beta-lactamase Assay, Ratio, Phase 3 (AID 2283596)
Procedure, shortened: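 Cells were seeded at 4000/well, rested 5 h at 37C, then dosed with DMSO compound solutions (217-fold dilution) for 16 h. CCF4-AM substrate was loaded for 2 h at room temperature, and the 460/530 nm emission ratio was fitted for gain of signal versus DMSO.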

Row | Structure (SMILES) | outcome
14 | Cc1ccc([N+](=O)[O-])cc1N | inactive
15 | C1CNCCN1 | inactive
16 | Nc1ccc(C(=O)O)cc1 | inactive

Target: Cellular tumor antigen p53 (Homo sapiens) (UniProt P04637)
Assay: TOX21_p53_BLA_p5_ratio: Tox21 HCT-116 p53 Agonism Beta-lactamase Assay, Ratio, Phase 5 (AID 2283599)
Procedure, shortened: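 HCT-116 p53-bla cells (4000/well) plated 5 h, dosed with compound (217-fold DMSO dilution) for 16 h at 37 C; CCF4-AM substrate 2 h at room temperature. Activity is the 460/530 nm emission ratio (405 nm excitation), fitted in gain-of-signal direction versus DMSO.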

Row | Structure (SMILES) | outcome
17 | Cc1ccc([N+](=O)[O-])cc1N | inactive
18 | C1CNCCN1 | inactive
19 | Nc1ccc(C(=O)O)cc1 | inactive

Test system: not listed separately
Assay: TOX21_p53_BLA_p5_viability: Viability Assessment in the Tox21 HCT-116 p53 Agonism Beta-lactamase Assay, Phase 5 (AID 2283600)
Procedure, shortened: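 ATP luminescence (CellTiter-Glo, 30 min, RT) served as the viability read-out, with loss of signal indicating cytotoxicity. Compounds in DMSO were pinned at a 217-fold dilution onto 4000 cells/well and incubated 16 h, 37C.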

Row | Structure (SMILES) | outcome
20 | Cc1ccc([N+](=O)[O-])cc1N | inactive
21 | C1CNCCN1 | inactive
22 | Nc1ccc(C(=O)O)cc1 | inactive

Test system: not listed separately
Assay: Tanguay_ZF_120hpf_MORT_legacy: (Legacy) Oregon State University Tanguay Lab 120 Hour Post-fertilization zebrafish Assay for Mortality (AID 2283633)
Procedure, shortened: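 Brightfield scoring of embryo death (binary) at 24 and 120 hpf; static exposure 6–120 hpf, 28C, sealed and foil-covered. Pronase-dechorionated 5D wild-type larvae, single embryo per well. DMSO 0.64% v/v; trimethyltin chloride 5uM positive control.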

Row | Structure (SMILES) | outcome
23 | Cc1ccc([N+](=O)[O-])cc1N | inactive
24 | C1CNCCN1 | inactive
25 | Nc1ccc(C(=O)O)cc1 | inactive

Test system: not listed separately
Assay: Tanguay_ZF_120hpf_AXIS_legacy: (Legacy) Oregon State University Tanguay Lab 120 Hour Post-fertilization zebrafish Assay for Body Axis Malformation (AID 2283635)
Procedure, shortened: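 Embryos: 5D wild-type, pronase-dechorionated 4 hpf; static exposure 6–120 hpf, 28C, sealed, dark, 1 embryo/well, 0.64% DMSO. 120 hpf axis malformation scored present/absent; dead embryos excluded. Analysed as gain of signal vs DMSO.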

Row | Structure (SMILES) | outcome
26 | Cc1ccc([N+](=O)[O-])cc1N | inactive
27 | C1CNCCN1 | inactive
28 | Nc1ccc(C(=O)O)cc1 | inactive

Test system: not listed separately
Assay: Tanguay_ZF_120hpf_SNOU_legacy: (Legacy) Oregon State University Tanguay Lab 120 Hour Post-fertilization zebrafish Assay for Snout Malformation (AID 2283637)
Procedure, shortened: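 Binary brightfield scoring of snout malformation at 120 hpf. Dechorionated 5D wild-type embryos, one per well, static exposure from 6 hpf at 28C, sealed and dark; final DMSO 0.64% (vol/vol), DMSO as baseline; 5uM trimethyltin chloride positive control.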

Row | Structure (SMILES) | outcome
29 | Cc1ccc([N+](=O)[O-])cc1N | inactive
30 | C1CNCCN1 | inactive
31 | Nc1ccc(C(=O)O)cc1 | inactive

Test system: not listed separately
Assay: Tanguay_ZF_120hpf_JAW_legacy: (Legacy) Oregon State University Tanguay Lab 120 Hour Post-fertilization zebrafish Assay for Jaw Malformation (AID 2283638)
Procedure, shortened: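 Binary jaw-malformation calls at 120 hpf by brightfield imaging; DMSO (0.64% v/v) = baseline. Embryos: 5D wild-type, pronase-dechorionated, one per well from 6 hpf, static exposure, 28C, sealed, dark.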

Row | Structure (SMILES) | outcome
32 | Cc1ccc([N+](=O)[O-])cc1N | inactive
33 | C1CNCCN1 | inactive
34 | Nc1ccc(C(=O)O)cc1 | inactive

Test system: not listed separately
Assay: Tanguay_ZF_120hpf_OTIC_legacy: (Legacy) Oregon State University Tanguay Lab 120 Hour Post-fertilization zebrafish Assay for Otic Vesicle Malformation (AID 2283639)
Procedure, shortened: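 Statically exposed wild-type 5D zebrafish embryos, kept sealed and dark at 28C through 120 hours post fertilization, were examined by brightfield microscopy for otic vesicle defects. Responses were recorded as present or absent and analysed relative to DMSO.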

Row | Structure (SMILES) | outcome
35 | Cc1ccc([N+](=O)[O-])cc1N | inactive
36 | C1CNCCN1 | inactive
37 | Nc1ccc(C(=O)O)cc1 | inactive
